# Experimental data: PubChem BioAssay AID493201 (National Center for Advancing Translational Sciences (NCATS), 2011)
# Inconclusive results are not listed. Where a call stands in place of a potency, no number is given. Activity calls are given as the source filed them. The call rests on the fitted dose curve; in most records, active means well fitted activation curve with a large enough effect; inconclusive means small, poorly fitted or top-dose-only effect; inactive means no such curve, though single readings can be large or run the other way.
# Assay: qHTS Assay for Identifying a Potential Treatment of Ataxia-Telangiectasia: Secondary assay (no NCS) hit validation;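 further: phosphorylated KAP1 signal as a proxy for ATM-like kinase activity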
# Conditions: A-T patient fibroblasts, AlphaLISA, no DNA damage added, 90 min; series mostly up to 76.9 µM
# In short: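 Without NCS-induced DNA breaks, ATM-like activity scored as phospho-KAP1 AlphaLISA signal (pKAP1/total KAP1 bead pair) in ATM-null F2112 fibroblasts; compound series up to 76.7 uM final, 37C incubation, lysates read on AlphaScreen protocol.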
# Potency means the concentration at half of the fitted maximal effect.
row,SMILES,Potency
1,CC(O)[C@H]1CNC(=O)C(=O)N1CC1(c2ccccc2)CC1 (some centres not stated),inactive
2,COc1ccc(Cl)cc1NC(=O)C[n+]1cccc(C)c1,inactive
3,COC(=O)c1cccc2c1-c1ccccc1/C2=N\NC(N)=O,inactive
4,CCOc1cccc(C(=O)Nc2ccccc2N2CCN(C(=O)C(C)C)CC2)c1,inactive
5,COc1ccc(CNC(=O)COc2cccnc2[N+](=O)[O-])cc1OC,inactive
6,CN(C)c1cc(Nc2ccc(O)cc2)c([N+](=O)[O-])c2nonc12,inactive
7,CCN(CC)c1ccc2cc(-c3nc4ccccc4[nH]3)c(=O)oc2c1,inactive
8,O=c1c(-c2ccc(Cl)cc2)c[nH]n1-c1ccccc1,inactive
9,Cc1nc(Nc2ccc(Cl)cc2)c2oc3ccccc3c2n1,inactive
10,CN(C)S(=O)(=O)c1cccc(C(=O)N=C2N=C3C=CC(Cl)=CN3Cc3ccccc32)c1,inactive
11,COc1ccc(CCn2c(S)nc3ccccc3c2=O)cc1,41200 nM (active)
12,COc1ccc(NC(=O)C2CC2)cc1OC1CCCC1,inactive
13,CCC12CN(C(=O)c3ccc([N+](=O)[O-])cc3)CC(CC)(CN(C(=O)c3ccc([N+](=O)[O-])cc3)C1)C2=O,207 nM (active)
14,CCC(=O)c1ccc2c(c1)OCCO2,inactive
15,COc1cccc(OCCc2c(C)n[nH]c2C)c1,inactive
16,O=C(CNCc1cccs1)Nc1ccc(OC(F)(F)F)cc1,inactive
17,O=C1C(Cl)=C(Nc2ccc3cn[nH]c3c2)C(=O)c2ccccc21,1300 nM (active)
